Results reported in paper PMC7862700, “An all-to-all approach to the identification of sequence-specific readers for epigenetic DNA modifications on cytosine”.

Key:
Assay in all cases: DAPPL (digital affinity profiling via proximity ligation, sequencing); 10 mM Tris-HCl pH 7.5, 50 mM NaCl, 1 mM DTT, 4% glycerol, room temperature, 30 min; GST-TFs on glutathione beads, 16-mer random dsDNA library, 0.1% formaldehyde crosslink after washing; high values mean tight binding
Conditions in all cases: protein: recombinant; tags: N-terminal GST; dsDNA, one strand shown
[1] = biological target: T1, GABPA (Homo sapiens, UniProt Q06546 1-454)
T1 sequence: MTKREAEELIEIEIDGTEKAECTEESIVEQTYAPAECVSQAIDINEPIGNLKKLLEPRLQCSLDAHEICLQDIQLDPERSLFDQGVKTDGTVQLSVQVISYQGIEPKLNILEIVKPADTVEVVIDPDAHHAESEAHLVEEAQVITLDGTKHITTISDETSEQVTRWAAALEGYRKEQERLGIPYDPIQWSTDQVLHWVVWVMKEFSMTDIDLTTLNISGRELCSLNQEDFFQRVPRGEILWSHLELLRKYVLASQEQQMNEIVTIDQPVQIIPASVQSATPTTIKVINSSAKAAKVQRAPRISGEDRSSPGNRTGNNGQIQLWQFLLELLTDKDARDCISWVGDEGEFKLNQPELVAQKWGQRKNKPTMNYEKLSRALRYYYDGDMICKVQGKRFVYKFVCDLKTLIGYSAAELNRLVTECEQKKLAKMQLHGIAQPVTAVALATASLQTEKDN
Procedure, shortened: (§1)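 Beads coated with glutathione captured GST-fused human transcription factors that had been expressed in yeast, and the factors were then given DNA barcodes and pooled with a tag-only sample. The pools were incubated with 200 nmole of a random double-stranded 16-mer DNA library in Tris/NaCl/DTT/glycerol buffer for 30 min at room temperature, washed, crosslinked with 0.1% formaldehyde and proximity-ligated with BsaI/T4 ligase at 37 °C for 1 h. PCR amplification and Illumina NextSeq500 sequencing came last. Binding signal is each hexamer's read frequency for a factor divided by its frequency for the tag-only sample.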

[2] = biological target: T2, ERG (Homo sapiens, UniProt P11308 1-479)
T2 sequence: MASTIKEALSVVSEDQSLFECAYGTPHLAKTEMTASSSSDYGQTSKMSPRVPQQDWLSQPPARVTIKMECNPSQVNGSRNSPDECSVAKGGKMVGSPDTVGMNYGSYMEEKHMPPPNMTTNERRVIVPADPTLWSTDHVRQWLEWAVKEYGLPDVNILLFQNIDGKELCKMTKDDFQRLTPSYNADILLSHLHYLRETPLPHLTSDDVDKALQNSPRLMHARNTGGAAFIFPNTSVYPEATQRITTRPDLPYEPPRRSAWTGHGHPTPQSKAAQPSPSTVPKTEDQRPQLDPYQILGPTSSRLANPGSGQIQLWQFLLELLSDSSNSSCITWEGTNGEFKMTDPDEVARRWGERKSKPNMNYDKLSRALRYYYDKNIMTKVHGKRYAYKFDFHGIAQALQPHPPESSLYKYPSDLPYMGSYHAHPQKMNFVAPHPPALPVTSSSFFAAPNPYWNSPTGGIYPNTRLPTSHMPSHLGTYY
Procedure, shortened: as §1

[3] = biological target: ELF1 (Homo sapiens, UniProt P32519 1-619)
Chain of ELF1 (P32519 whole entry): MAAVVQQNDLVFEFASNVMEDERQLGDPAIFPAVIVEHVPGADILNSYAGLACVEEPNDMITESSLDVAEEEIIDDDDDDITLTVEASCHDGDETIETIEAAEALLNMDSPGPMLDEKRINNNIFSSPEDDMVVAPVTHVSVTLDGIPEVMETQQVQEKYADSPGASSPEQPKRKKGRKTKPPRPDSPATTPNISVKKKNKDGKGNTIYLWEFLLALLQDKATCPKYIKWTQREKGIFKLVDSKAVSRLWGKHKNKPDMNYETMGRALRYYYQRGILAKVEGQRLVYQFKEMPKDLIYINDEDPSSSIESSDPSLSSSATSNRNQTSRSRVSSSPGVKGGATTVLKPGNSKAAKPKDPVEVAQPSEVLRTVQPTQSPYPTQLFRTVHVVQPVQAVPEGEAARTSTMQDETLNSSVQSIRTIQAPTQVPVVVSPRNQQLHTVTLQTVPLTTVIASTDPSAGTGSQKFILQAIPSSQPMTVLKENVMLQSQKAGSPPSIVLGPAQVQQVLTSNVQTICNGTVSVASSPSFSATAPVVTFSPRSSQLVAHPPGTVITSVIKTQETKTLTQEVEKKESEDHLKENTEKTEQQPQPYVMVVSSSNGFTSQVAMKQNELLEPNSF
Procedure, shortened: as §1

[4] = biological target: ETV5 (Homo sapiens, UniProt P41161 1-510)
Chain of ETV5 (P41161 whole entry): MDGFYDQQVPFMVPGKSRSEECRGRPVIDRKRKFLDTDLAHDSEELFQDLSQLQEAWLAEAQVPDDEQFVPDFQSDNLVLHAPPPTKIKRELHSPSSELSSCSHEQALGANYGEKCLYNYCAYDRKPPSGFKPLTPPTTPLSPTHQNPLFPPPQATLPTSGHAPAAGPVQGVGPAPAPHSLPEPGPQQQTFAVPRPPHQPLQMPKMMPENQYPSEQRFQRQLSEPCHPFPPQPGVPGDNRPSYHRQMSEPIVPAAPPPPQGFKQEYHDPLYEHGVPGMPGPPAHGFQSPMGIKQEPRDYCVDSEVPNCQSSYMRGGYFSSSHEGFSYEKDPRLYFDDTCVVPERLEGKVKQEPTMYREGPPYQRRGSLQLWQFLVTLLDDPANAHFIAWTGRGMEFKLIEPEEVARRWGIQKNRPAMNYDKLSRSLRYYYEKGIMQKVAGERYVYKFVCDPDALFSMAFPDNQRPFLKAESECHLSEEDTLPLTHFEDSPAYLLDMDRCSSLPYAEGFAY
Procedure, shortened: as §1

[5] = biological target: T3, SPIC (Homo sapiens, UniProt Q8N5J4 1-248)
T3 sequence: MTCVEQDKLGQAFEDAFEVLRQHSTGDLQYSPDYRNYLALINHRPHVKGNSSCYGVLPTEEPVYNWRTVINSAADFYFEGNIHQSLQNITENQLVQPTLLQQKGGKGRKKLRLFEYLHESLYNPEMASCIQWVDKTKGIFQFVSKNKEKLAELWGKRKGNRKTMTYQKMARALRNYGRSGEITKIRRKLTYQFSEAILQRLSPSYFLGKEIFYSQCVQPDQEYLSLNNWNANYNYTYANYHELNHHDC
Procedure, shortened: as §1

[6] = biological target: ELF4 (Homo sapiens, UniProt Q99607 1-663)
Chain of ELF4 (Q99607 whole entry): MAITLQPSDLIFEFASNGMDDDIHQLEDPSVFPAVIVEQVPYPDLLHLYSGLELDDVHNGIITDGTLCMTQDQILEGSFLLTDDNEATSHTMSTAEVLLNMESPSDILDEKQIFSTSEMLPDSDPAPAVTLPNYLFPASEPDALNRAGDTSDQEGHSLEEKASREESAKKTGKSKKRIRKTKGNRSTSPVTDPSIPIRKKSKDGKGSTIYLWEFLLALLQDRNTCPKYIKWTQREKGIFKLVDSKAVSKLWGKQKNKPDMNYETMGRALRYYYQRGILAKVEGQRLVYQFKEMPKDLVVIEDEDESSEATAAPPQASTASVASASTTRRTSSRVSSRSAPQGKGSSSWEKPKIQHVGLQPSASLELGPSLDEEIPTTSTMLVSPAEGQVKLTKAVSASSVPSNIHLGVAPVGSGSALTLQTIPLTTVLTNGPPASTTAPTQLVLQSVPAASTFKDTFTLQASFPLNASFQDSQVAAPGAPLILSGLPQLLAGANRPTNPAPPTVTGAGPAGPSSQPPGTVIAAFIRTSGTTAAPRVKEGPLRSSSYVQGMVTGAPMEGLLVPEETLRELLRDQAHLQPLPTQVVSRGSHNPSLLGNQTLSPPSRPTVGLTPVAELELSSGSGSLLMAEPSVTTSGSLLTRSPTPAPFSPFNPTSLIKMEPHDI
Procedure, shortened: as §1

[7] = biological target: T4, ELK4 (Homo sapiens, UniProt P28324-2 1-405)
T4 sequence: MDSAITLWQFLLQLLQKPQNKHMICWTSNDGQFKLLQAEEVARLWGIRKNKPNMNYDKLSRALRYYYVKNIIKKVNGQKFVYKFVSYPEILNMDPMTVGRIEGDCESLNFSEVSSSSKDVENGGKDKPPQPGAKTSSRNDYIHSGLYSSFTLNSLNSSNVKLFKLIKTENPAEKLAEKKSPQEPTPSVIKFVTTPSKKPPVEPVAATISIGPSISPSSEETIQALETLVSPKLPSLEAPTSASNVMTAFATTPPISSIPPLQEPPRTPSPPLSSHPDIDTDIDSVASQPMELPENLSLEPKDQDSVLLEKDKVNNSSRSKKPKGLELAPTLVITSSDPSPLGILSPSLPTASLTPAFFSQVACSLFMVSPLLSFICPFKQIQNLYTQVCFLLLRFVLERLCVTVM
Procedure, shortened: as §1

[8] = biological target: T5, ELK1 (Homo sapiens, UniProt P19419 1-428)
T5 sequence: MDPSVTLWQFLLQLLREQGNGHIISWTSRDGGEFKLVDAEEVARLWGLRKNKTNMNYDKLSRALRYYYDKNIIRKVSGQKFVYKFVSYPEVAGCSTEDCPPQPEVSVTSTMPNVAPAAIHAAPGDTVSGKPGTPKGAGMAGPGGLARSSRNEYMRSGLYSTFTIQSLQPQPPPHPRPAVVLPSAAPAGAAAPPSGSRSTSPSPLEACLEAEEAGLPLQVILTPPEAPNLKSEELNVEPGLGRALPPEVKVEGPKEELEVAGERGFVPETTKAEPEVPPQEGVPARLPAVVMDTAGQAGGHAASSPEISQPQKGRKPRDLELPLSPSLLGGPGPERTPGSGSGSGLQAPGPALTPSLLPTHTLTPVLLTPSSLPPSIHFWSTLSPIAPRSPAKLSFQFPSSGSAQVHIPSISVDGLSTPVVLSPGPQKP
Procedure, shortened: as §1

[9] = biological target: SPIB (Homo sapiens, UniProt Q01892 1-262)
Chain of SPIB (Q01892 whole entry): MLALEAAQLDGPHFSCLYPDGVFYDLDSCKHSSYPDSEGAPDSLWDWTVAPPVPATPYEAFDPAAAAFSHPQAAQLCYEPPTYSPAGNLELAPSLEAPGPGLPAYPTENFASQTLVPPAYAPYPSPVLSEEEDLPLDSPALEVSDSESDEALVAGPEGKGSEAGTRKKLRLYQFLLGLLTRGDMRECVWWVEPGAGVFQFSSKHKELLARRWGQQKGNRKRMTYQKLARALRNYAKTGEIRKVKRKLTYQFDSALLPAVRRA
Procedure, shortened: as §1

[10] = biological target: T6, ELF3 (Homo sapiens, UniProt P78545 1-371)
T6 sequence: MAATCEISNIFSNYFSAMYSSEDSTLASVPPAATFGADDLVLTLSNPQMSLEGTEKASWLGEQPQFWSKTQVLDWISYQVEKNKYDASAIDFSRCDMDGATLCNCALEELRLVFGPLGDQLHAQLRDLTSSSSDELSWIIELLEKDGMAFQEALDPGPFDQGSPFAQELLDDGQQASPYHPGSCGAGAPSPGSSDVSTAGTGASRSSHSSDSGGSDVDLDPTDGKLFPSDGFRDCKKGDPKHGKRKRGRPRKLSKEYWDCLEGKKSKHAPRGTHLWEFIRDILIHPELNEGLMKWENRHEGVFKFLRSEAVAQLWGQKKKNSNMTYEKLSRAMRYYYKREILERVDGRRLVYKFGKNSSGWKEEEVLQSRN
Procedure, shortened: as §1

[11] = biological target: ETV1 (Homo sapiens, UniProt P50549 1-477)
Chain of ETV1 (P50549 whole entry): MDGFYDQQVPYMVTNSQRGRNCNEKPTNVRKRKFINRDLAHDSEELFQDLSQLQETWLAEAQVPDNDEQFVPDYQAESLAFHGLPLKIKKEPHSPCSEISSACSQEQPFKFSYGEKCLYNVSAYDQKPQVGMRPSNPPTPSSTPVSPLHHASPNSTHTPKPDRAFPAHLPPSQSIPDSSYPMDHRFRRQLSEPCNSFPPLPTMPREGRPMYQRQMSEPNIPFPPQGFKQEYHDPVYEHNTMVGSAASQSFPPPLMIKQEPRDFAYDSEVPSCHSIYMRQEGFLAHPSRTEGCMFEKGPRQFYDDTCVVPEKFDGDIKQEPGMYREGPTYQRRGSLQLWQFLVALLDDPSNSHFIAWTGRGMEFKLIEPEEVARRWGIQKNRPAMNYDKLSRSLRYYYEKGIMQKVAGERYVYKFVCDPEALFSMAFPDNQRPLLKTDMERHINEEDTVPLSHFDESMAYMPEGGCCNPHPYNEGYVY
Procedure, shortened: as §1

[12] = biological target: T7, ERF (Homo sapiens, UniProt P50548 1-548)
T7 sequence: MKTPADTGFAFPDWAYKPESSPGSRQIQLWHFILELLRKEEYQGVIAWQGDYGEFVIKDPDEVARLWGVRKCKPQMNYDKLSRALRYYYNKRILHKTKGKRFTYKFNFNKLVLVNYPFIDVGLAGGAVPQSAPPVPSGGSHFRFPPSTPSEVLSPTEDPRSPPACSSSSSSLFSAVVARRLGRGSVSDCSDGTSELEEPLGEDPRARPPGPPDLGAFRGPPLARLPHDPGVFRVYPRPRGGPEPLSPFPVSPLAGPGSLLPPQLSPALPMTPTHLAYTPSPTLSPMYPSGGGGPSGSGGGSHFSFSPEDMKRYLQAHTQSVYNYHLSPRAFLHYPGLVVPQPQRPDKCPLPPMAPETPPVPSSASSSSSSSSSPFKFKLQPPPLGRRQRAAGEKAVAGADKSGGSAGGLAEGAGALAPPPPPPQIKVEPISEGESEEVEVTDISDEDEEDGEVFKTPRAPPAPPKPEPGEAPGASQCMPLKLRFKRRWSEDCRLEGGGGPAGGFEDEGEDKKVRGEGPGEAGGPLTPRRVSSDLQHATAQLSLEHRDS
Procedure, shortened: as §1

[13] = biological target: T8, ETV3L (Homo sapiens, UniProt Q6ZN32 1-361)
T8 sequence: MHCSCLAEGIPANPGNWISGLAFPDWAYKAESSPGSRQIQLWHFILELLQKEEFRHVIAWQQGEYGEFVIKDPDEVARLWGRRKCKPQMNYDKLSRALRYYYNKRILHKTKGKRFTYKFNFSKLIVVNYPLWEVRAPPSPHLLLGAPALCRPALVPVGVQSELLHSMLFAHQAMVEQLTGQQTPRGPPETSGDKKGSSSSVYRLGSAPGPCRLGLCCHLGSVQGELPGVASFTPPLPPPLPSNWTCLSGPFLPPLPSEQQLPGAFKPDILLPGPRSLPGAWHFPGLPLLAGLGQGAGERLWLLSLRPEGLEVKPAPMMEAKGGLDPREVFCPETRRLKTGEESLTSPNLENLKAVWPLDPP
Procedure, shortened: as §1

[14] = biological target: T9, ETV7 (Homo sapiens, UniProt Q9Y603 1-341)
T9 sequence: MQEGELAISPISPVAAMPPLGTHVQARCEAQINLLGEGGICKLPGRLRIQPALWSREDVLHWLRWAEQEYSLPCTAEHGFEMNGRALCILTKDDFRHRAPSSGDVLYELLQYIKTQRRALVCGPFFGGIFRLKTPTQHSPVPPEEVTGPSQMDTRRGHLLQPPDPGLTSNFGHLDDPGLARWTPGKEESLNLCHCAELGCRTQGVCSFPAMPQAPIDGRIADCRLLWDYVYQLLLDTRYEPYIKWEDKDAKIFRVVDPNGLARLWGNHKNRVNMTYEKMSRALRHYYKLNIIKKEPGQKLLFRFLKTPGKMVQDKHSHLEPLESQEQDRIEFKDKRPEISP
Procedure, shortened: as §1

[15] = biological target: ETV6 (Homo sapiens, UniProt P41212 1-452)
Chain of ETV6 (P41212 whole entry): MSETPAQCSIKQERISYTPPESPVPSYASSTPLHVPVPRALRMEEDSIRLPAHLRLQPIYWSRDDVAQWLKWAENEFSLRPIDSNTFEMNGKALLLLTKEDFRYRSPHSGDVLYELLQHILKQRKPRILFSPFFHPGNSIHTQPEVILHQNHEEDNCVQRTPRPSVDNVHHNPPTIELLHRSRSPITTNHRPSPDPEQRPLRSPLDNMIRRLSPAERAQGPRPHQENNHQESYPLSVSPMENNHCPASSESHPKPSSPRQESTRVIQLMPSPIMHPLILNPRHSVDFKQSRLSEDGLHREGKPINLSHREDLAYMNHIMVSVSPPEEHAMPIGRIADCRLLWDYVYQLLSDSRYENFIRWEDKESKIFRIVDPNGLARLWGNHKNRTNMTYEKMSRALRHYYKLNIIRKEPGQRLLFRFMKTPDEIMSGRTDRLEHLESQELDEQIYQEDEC
Procedure, shortened: as §1

Row | Sequence | binding signal [1] | binding signal [2] | binding signal [3] | binding signal [4] | binding signal [5] | binding signal [6] | binding signal [7] | binding signal [8] | binding signal [9] | binding signal [10] | binding signal [11] | binding signal [12] | binding signal [13] | binding signal [14] | binding signal [15]
1 | ACGCTC | 1.05 fold enrichment (6-mer frequency, TF over GST control) | 1.01 fold enrichment (6-mer frequency, TF over GST control) | 1.07 fold enrichment (6-mer frequency, TF over GST control) | 1.01 fold enrichment (6-mer frequency, TF over GST control) | 1 fold enrichment (6-mer frequency, TF over GST control) | 1.08 fold enrichment (6-mer frequency, TF over GST control) | 1.01 fold enrichment (6-mer frequency, TF over GST control) | – | – | – | – | – | – | – | –
2 | GGGGCT | 1.11 fold enrichment (6-mer frequency, TF over GST control) | 1.01 fold enrichment (6-mer frequency, TF over GST control) | 1.04 fold enrichment (6-mer frequency, TF over GST control) | 1.04 fold enrichment (6-mer frequency, TF over GST control) | 1.01 fold enrichment (6-mer frequency, TF over GST control) | 1.1 fold enrichment (6-mer frequency, TF over GST control) | 1.14 fold enrichment (6-mer frequency, TF over GST control) | 1.09 fold enrichment (6-mer frequency, TF over GST control) | 1.03 fold enrichment (6-mer frequency, TF over GST control) | 1.01 fold enrichment (6-mer frequency, TF over GST control) | 1.11 fold enrichment (6-mer frequency, TF over GST control) | 1.06 fold enrichment (6-mer frequency, TF over GST control) | 1.22 fold enrichment (6-mer frequency, TF over GST control) | 1.06 fold enrichment (6-mer frequency, TF over GST control) | 1.04 fold enrichment (6-mer frequency, TF over GST control)
